# Source: PubChem BioAssay AID493131 (Broad Institute, 2011)
# Screen size: about 340,000 compounds; about 3,300 (0.97%) were called active. The sample as a whole holds a higher share of actives than the screen did. A number with no mark means an inactive call.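 Rule for the calls: active = mean activation above about 17%, with every replicate also reaching it (limit read from the data, passing the limit was not always enough); inconclusive = only one of the two conditions met; inactive = the rest.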
# Target: Protein FosB (Mus musculus) (UniProt P13346)
# Sequence (P13346 whole entry, looked up): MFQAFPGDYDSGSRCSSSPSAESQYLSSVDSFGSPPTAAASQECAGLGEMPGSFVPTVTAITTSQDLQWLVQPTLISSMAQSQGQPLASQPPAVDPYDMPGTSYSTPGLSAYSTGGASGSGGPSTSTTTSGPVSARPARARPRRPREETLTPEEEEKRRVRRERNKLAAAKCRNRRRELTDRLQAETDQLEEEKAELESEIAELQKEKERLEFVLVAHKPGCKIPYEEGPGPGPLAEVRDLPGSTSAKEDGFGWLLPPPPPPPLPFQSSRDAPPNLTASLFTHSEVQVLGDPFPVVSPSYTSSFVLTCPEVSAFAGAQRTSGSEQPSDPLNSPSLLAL
# Assay: activators of delta FosB homodimer, primary screen, biochemical, fluorescence polarization, TAMRA-CDK5 oligo, single point (AID 493131);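 note: fluorescence polarization rise as delta FosB binds a TAMRA Cdk5 AP-1 oligo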
# Details: purified delta FosB, at 25 µM, stronger effect = higher value, percent of positive-control signal above neutral wells
row,Structure (SMILES),activation
1,COc1ccc2sc(-c3ccc(N(C)C)cc3)c(C#CCO)c2c1,-9.84%
2,Cc1cccc(CSc2nc3c(c(=O)n2C)SCC3)c1,-8.87%
3,Cc1ccc(C(C)C)c(OCCSc2nc3ccccc3n2CC(=O)O)c1,-20.9%
4,COC(=O)/C(=C\Nc1ccccc1)NC(=O)c1ccc(Cl)cc1Cl,4.01%
5,CCCCn1c(N)c(N(CCC(C)C)C(=O)c2ccc([N+](=O)[O-])o2)c(=O)[nH]c1=O,-0.599%
6,COc1ccc(Cn2c(O)c(/C=C3/C=CC=N3)c(=O)[nH]c2=O)cc1,25.7% (active)
7,COc1cccc(NC(=O)Cn2c3ccccc3c3nc4n(c(=O)c32)CCS4)c1,10.7%
8,Clc1ccc(C2[C@H]3CN(CC4CCCCC4)[C@H](c4ccccc4)C34CC2(c2cccnc2)C4)cn1 (some centres not stated),2.72%
9,CCC(=O)Nc1ccc2nc(C)n(Cc3ccccc3Cl)c(=O)c2c1,-9.12%
10,CC(C)(C)NC(=O)c1cccc(NC(=O)Cc2ccc(Br)cc2)c1,-8.13%
11,O=C(COc1coc(CN2CCN(c3ccccc3)CC2)cc1=O)Nc1ccccc1F,-11.2%
12,Cc1ccc(NC(=O)/C(=C\c2ccccc2)NC(=O)c2ccco2)cc1,10.9%
13,CCn1ccnc1CNC(=O)CC1C(=O)NCCN1Cc1ccc(F)cc1Cl (configuration not stated),-11.3%
14,CCCC(=O)N(CCN1CCOCC1)c1nc2ccc(OCC)cc2s1,1.55%
15,COc1ccc(C(=O)n2nc(C)c(Br)c2C)cc1OC,3.74%
16,CSCCC(NC(=O)COc1ccccc1)C(=O)N(C)CC(=O)Nc1ccc(C)cc1 (configuration not stated),-10.6%
17,COc1cc(C2C(C(=O)Nc3ccc(F)cc3)=C(C)Nc3nc(CCCO)nn32)cc(OC)c1OC (configuration not stated),-9.9%
18,COc1ccc(OC)c(NC(=O)C2CCCN2S(=O)(=O)c2cccc3nsnc23)c1 (configuration not stated),-12.4%
19,COc1ccccc1NC(=O)C1=C(C)Nc2nnnn2C1c1cccc(Br)c1 (configuration not stated),27.9% (active)

row,Structure (SMILES),activation
1,COc1ccc(C)cc1NC(=O)CN(C)S(=O)(=O)c1ccc2c(c1)n(C)c(=O)c(=O)n2C,-14%
2,O=C(Cc1ccc(-n2c(=O)c3sccc3n(Cc3ccc(F)cc3)c2=O)cc1)NCc1ccco1,20.9% (active)
3,O=C(/C=C/c1ccc(F)cc1)NCCNC(=O)/C=C/c1ccc(F)cc1,53.1% (active)
4,Cc1ccc(NC(=O)CN2CCc3ccccc3C2)cc1C,-4.61%
5,O=C(Nc1nc(-c2ccc(-c3ccccc3)cc2)cs1)c1cnccn1,21.9% (active)
6,O=C(CN1CCN(S(=O)(=O)/C=C/c2ccccc2)CC1)NC(=O)NCc1ccco1,-9.92%
7,Cc1ccccc1Nc1nc(N)nc(COC(=O)CCC(=O)c2ccc(F)cc2)n1,-1.04%
8,CCN(C(=O)COC(=O)c1ccc(COc2ccc3c(C)cc(=O)oc3c2)cc1)C1CCS(=O)(=O)C1 (configuration not stated),2.03%
9,Cc1cc(C)n(CC(O)COc2ccc(C(C)(C)C)cc2)n1 (configuration not stated),-7.22%
10,O=C(Nc1cccnc1Cl)c1cc(-c2ccccc2O)on1,64.8% (active)
11,CCOc1ccc(S(=O)(=O)N2CCN(C(=O)c3oc4ccccc4c3C)CC2)cc1,-13.9%
12,Cc1nonc1NC(=O)CSc1nc2ccccc2cc1C#N,5.77%
13,CCCCn1c(N)c(N(CCC(C)C)C(=O)COC(=O)c2ccc(CC)cc2)c(=O)[nH]c1=O,23.1% (active)
14,CNc1nc(SC)nc(N(C#N)CC(=O)OC)n1,0.989%
15,CC1(C)Oc2ccc(C(=O)N3CCOCC3)cc2N(CC(=O)Nc2ccccc2)C1=O,-4.29%
16,Cc1cc(NC(=O)CSc2nc3cc(Cl)ccc3c(=O)n2Cc2ccco2)no1,41.2% (active)
17,CCOc1ccc(-n2c(SCC(=O)OC)nc3sc4c(c3c2=O)CCN(C)C4)cc1,-0.804%
18,COC(=O)c1c(C(=O)OC)c(-c2cccc(C)c2)n2c1CS(=O)C2 (configuration not stated),-2.6%
19,COc1ccc(C(=O)NN2C(=O)C3C(c4ccccc4)C=CC(c4ccccc4)C3C2=O)cc1 (configuration not stated),-10.4%

row,Structure (SMILES),activation
1,CS(=O)(=O)N1CCc2nc(-c3ccccc3)sc2C1,-1.76%
2,COc1ccc(NC(=O)CCC(=O)Nc2nnc(C3CCCCC3)s2)cc1,23.2% (active)
3,CCn1cc(C(=O)OCC(=O)Nc2cccc(C)c2)c(=O)c2ccc(C)nc21,-9.83%
4,CC1(C)CC(=O)c2c(n(S(=O)(=O)c3ccccc3)c3ccc(NS(=O)(=O)c4ccccc4)cc23)C1,-1.95%
5,COc1ccccc1C1=Nc2cccc3cccc(c23)N1,-1.27%
6,O=C(O)C1C2C=CC(O2)C1C(=O)Nc1ccccn1 (configuration not stated),2.08%
7,COc1ccccc1NC(=O)CCC(=O)OC(C)C(=O)c1ccccc1 (configuration not stated),-0.918%
8,COc1cccc(CNC(=O)Cc2csc(Nc3nc(=S)[nH]c4ccccc34)n2)c1,12.2%
9,c1ccc(C2=Nc3cccc4cccc(c34)N2)cc1,28.1% (active)
10,Cc1oc(CC(C)C)c(CN2CCCC2)c1C(=O)O,4.27%
11,Cc1ccccc1CC1(CO)CCCN(Cc2ccc3c(c2)OCCO3)C1 (configuration not stated),-8.09%
12,O=C(Nc1nnc(C2COc3ccccc3O2)o1)c1ccc(F)cc1 (configuration not stated),1.05%
13,CCCOCC(O)CC(CC)C(=O)NNC(=S)Nc1ccccc1 (configuration not stated),-0.789%
14,COc1ccc(Nc2nc(NCc3ccco3)nc(N/N=C/c3ccccc3Cl)n2)cc1,43% (active)
15,O=C1CC(c2ccccc2)C(=O)N1c1cccc(O)c1 (configuration not stated),0.8%
16,O=C(N/N=C/c1ccco1)c1csc2c1CCCC2,2.38%
17,COc1ccc(N(C)S(=O)(=O)c2ccc3c(c2)CC(C)N3C(=O)C2CC2)c(OC)c1 (configuration not stated),-12.2%
18,OCCNc1nc(Nc2ccc(Cl)c(Cl)c2)nc2ccccc12,47% (active)
19,CCc1nc2oc3ccccc3c(=O)c2c(=O)n1Cc1ccc(OC)cc1,-18.5%
